Screen size: about 37,000 compounds; about 100 (0.27%) were called active. Many of the other results were omitted from the sample, so actives are more common in it than they were. Unmarked numbers belong to inactive results. Cut-off read from the data, not from the text of the source: active = inhibition above about 85%; inconclusive = no clear call, values can overlap the other calls; inactive = below about 68%.
assay: inhibitors of MITF, primary screen, MITF inhibitor project, cell-based, luminescence (AID 2240); details: TRPM1 promoter luciferase, 24 h, active compounds read high, concentration not given here;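 note: human melanocyte line stably carrying TRPM1 promoter luciferase reporter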

Compound | inhibition [%]
O=C(CSc1nnc2c(n1)[nH]c1ccccc12)Nc1cccc(C(F)(F)F)c1 | 63.8
C[C@H](CO)N1C[C@H](C)[C@H](CN(C)C(=O)Nc2ccc3c(c2)OCO3)Oc2ccc(NC(=O)Nc3ccccc3)cc2CC1=O | -9.08
C[C@H](CO)N1C[C@H](C)[C@@H](CN(C)Cc2ccc(C(F)(F)F)cc2)Oc2ccc(NC(=O)CCN3CCOCC3)cc2C1=O | -9.07
C[C@H](CO)N1C[C@H](C)[C@@H](CN(C)Cc2ccc(C(F)(F)F)cc2)Oc2c(NC(=O)NC3CCCCC3)cccc2C1=O | 15.8
O=S(=O)(NCCc1ccccc1)c1ccccc1 | -1.44
Cc1ccc(-n2c(SCC(=O)Nc3ccc(F)c(F)c3)nnc2-c2cnccn2)cc1 | -1.94
C[C@@H]1CN([C@@H](C)CO)C(=O)c2cc(NC(=O)CCCN(C)C)ccc2O[C@@H]1CN(C)Cc1ccncc1 | 4.25
C[C@H](CO)N1C[C@H](C)[C@H](CN(C)CC2CCCCC2)Oc2ccc(NC(=O)C3CCCCC3)cc2C1=O | -9.78
C[C@@H]1CCCCO[C@@H](CN(C)C(=O)CCC(F)(F)F)[C@@H](C)CN([C@H](C)CO)C(=O)c2cc(NC(=O)Nc3ccccc3)ccc2O1 | -11.3
C[C@@H]1CN([C@@H](C)CO)C(=O)Cc2cc(NC(=O)Cc3ccccc3)ccc2O[C@@H]1CN(C)Cc1ccc2c(c1)OCO2 | 4.15
COc1ccccc1NC(=O)CSc1ncc(-c2ccccc2)nn1 | -3.76
C[C@@H]1CN([C@H](C)CO)C(=O)c2cccc(NS(=O)(=O)c3ccc(Cl)cc3)c2O[C@@H]1CN(C)C(=O)Nc1cccc2ccccc12 | 38.8
Cc1cccc(C)c1NC(=O)C(C)N(c1ccc(Cl)cc1)S(C)(=O)=O (configuration not stated) | -20.7
Cc1noc(C)c1S(=O)(=O)Nc1ccc2c(c1)CC(=O)N([C@H](C)CO)C[C@@H](C)[C@@H](CN(C)C)O2 | -9.62
O=C(CSc1nnc2n1CCCN2)c1ccccc1 | -27.2
C[C@@H]1CN([C@H](C)CO)C(=O)c2cc(NC(=O)CCCCCC(=O)Nc3ccccc3N)ccc2O[C@H]1CN(C)C(=O)Nc1ccc(C(F)(F)F)cc1 | 1.03
COc1ccc(NC(=O)Nc2cccc3c2O[C@@H](CN(C)S(=O)(=O)c2ccc(C)cc2)[C@H](C)CN([C@@H](C)CO)C3=O)cc1 | -6.48
C[C@H]1CN([C@@H](C)CO)C(=O)Cc2cc(NS(C)(=O)=O)ccc2O[C@@H]1CN(C)CC1CC1 | -11.8
Nc1cc(N)nc(SCC(=O)c2ccc(Br)cc2)n1 | -22.1
COc1ccc(NC(=O)N(C)C[C@H]2Oc3c(NC(=O)C4CC4)cccc3C(=O)N([C@@H](C)CO)C[C@@H]2C)cc1 | 0.647
COC(=O)c1scc(S(=O)(=O)C(C)(C)C)c1-n1cccc1 | 3.33

Compound | inhibition [%]
Cc1nn(-c2ccccc2)c(CC(C)(C)C(=O)O)c1C(=O)O | -5.62
Cc1ccc(NC(=O)C(C)N(c2ccc(Cl)cc2)S(C)(=O)=O)c(C)c1 (configuration not stated) | -5.76
Cc1noc(C)c1S(=O)(=O)N(C)C[C@H]1Oc2ccc(NC(=O)CCN3CCOCC3)cc2CC(=O)N([C@H](C)CO)C[C@H]1C | 10.6
C[C@@H]1CCCCO[C@H](CN(C)C(=O)C2CCCCC2)[C@@H](C)CN([C@H](C)CO)C(=O)c2cc(NC(=O)C3CCCCC3)ccc2O1 | -0.585
C[C@H](CO)N1C[C@H](C)[C@H](CN(C)CC2CC2)Oc2ccc(NC(=O)c3ccncc3)cc2C1=O | -11.7
COc1ccc(S(=O)(=O)N(C)C[C@H]2Oc3ccc(NC(=O)C4CC4)cc3CC(=O)N([C@@H](C)CO)C[C@@H]2C)cc1 | -12.4
Cc1ccc(N(CC(=O)Nc2ccccc2Sc2ccccc2)S(C)(=O)=O)c(C)c1 | -5.49
Cc1cc(C(=O)Nc2cccc3c2O[C@@H](CN(C)C(=O)Nc2ccc(F)cc2)[C@H](C)CN([C@@H](C)CO)C3=O)n(C)n1 | -3.61
C[C@@H]1CN([C@H](C)CO)C(=O)Cc2cc(NC(=O)Nc3ccc4c(c3)OCO4)ccc2O[C@@H]1CN(C)C(=O)Nc1ccccc1 | 8.24
C[C@@H]1CN([C@H](C)CO)C(=O)c2cc(NC(=O)NC3CCCCC3)ccc2O[C@@H]1CN(C)S(C)(=O)=O | 1.34
C[C@H](CO)N1C[C@H](C)[C@H](CN(C)S(=O)(=O)c2cn(C)cn2)Oc2ccc(NS(=O)(=O)c3ccccc3)cc2C1=O | -1.93
O=C(CSc1nnc(-c2ccccc2)n1-c1ccccc1)c1cccc([N+](=O)[O-])c1 | 5.69
CNC[C@H]1Oc2ccc(NC(=O)CCC(F)(F)F)cc2C(=O)N([C@@H](C)CO)C[C@H]1C | -6.95
O=C(Nn1cnc2ccccc2c1=O)c1ccccc1 | -19.3
CCc1cc2c(=O)n(-c3ccccc3)c(SCC(=O)O)nc2s1 | -1.73
CC(C)(O)C(O)COc1c2occc2cc2ccc(=O)oc12 (configuration not stated) | -25
Cc1ccc(S(=O)(=O)Nc2ccc3c(c2)C(=O)N([C@@H](C)CO)C[C@@H](C)[C@H](CN(C)Cc2ccc(C(F)(F)F)cc2)O3)cc1 | 24.8
C[C@@H]1CN([C@@H](C)CO)C(=O)c2cccc(NC(=O)c3nc4ccccc4s3)c2O[C@@H]1CN(C)Cc1ccc(Cl)c(Cl)c1 | 10.3
O=C(CSc1nccc(=O)[nH]1)Nc1cccc(Br)c1 | -6.51
CNC[C@H]1Oc2ccc(NC(=O)C3CCCCC3)cc2C(=O)N([C@H](C)CO)C[C@@H]1C | 4.94
C=C1C(=O)O[C@H]2C3=C(C)C[C@H](OC(C)=O)C[C@]3(C)CC[C@@H]12 | 8.27

Source: PubChem BioAssay AID2240 (Broad Institute, 2010)
